This is an account of results in PubChem BioAssay (NCI).

Compounds without any hit were thinned out: in the full panel of roughly 83,000, 20% have a hit.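 Note: values are percent growth. 100 is the growth of untreated cells, values between 100 and 0 indicate rising inhibition; between -100 and 0 indicates cell death.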 A number with no mark means an inactive call. The source made the active and inactive calls. The calls were made as follows: active = growth percent below 10; inactive = the rest.

This test has as its system HL-60(TB) leukemia. As to the kind of experiment: NCI-60 one-dose screen, 48 h (100 = growth as untreated, 0 = no growth, -100 = all killed). The following applies: 10 µM unless noted.
For the compound `CCN(CCO)CCC(=O)c1ccc([N+](=O)[O-])cc1`, the growth is 109%. With `C/C(=N\NC(=O)c1ccccc1O)c1cccc(/C(C)=N/NC(=O)c2ccccc2O)n1` the figure was 6.42% (active); with `O=C1C=CC(=O)N1c1cccc(N2C(=O)C=CC2=O)c1`, 97.9%; with `CCCCCCCCCCCCCCCCNC(=O)Nc1ccc(C)c(NC(=O)NCCCCCCCCCCCCCCCC)c1`, 98.8%.
